The assay concerns the target Genome polyprotein (Dengue virus type 2 (strain 16681-PDK53)) (UniProt P29991). The experiment in a line: flavivirus cap methylation enzyme inhibition – biochemical, confirmation dose response, primary screen (AID 588689). To be noted: Dengue-2 NS5 methyltransferase capping enzyme assay, at 25 µM, stronger effect = higher value.

Hit rate of the full screen: of about 340,000 compounds, about 1,000 (0.29%) were called active. Cut-off read from the data, not from the text of the source: inconclusive = inhibition above about 29% without an active follow-up result; inactive = below that. Not all results are given here. Potency and affinity values are given separately.

Inhibition data for 61 compounds are collected here from PubChem BioAssay AID588689 (Southern Research Specialized Biocontainment Screening …, 2011).

As usually defined, the inhibition is the drop in the measured response relative to a control, in per cent.

Chain of Genome polyprotein (Dengue virus type 2 (strain 16681-PDK53)) (P29991 whole entry, looked up): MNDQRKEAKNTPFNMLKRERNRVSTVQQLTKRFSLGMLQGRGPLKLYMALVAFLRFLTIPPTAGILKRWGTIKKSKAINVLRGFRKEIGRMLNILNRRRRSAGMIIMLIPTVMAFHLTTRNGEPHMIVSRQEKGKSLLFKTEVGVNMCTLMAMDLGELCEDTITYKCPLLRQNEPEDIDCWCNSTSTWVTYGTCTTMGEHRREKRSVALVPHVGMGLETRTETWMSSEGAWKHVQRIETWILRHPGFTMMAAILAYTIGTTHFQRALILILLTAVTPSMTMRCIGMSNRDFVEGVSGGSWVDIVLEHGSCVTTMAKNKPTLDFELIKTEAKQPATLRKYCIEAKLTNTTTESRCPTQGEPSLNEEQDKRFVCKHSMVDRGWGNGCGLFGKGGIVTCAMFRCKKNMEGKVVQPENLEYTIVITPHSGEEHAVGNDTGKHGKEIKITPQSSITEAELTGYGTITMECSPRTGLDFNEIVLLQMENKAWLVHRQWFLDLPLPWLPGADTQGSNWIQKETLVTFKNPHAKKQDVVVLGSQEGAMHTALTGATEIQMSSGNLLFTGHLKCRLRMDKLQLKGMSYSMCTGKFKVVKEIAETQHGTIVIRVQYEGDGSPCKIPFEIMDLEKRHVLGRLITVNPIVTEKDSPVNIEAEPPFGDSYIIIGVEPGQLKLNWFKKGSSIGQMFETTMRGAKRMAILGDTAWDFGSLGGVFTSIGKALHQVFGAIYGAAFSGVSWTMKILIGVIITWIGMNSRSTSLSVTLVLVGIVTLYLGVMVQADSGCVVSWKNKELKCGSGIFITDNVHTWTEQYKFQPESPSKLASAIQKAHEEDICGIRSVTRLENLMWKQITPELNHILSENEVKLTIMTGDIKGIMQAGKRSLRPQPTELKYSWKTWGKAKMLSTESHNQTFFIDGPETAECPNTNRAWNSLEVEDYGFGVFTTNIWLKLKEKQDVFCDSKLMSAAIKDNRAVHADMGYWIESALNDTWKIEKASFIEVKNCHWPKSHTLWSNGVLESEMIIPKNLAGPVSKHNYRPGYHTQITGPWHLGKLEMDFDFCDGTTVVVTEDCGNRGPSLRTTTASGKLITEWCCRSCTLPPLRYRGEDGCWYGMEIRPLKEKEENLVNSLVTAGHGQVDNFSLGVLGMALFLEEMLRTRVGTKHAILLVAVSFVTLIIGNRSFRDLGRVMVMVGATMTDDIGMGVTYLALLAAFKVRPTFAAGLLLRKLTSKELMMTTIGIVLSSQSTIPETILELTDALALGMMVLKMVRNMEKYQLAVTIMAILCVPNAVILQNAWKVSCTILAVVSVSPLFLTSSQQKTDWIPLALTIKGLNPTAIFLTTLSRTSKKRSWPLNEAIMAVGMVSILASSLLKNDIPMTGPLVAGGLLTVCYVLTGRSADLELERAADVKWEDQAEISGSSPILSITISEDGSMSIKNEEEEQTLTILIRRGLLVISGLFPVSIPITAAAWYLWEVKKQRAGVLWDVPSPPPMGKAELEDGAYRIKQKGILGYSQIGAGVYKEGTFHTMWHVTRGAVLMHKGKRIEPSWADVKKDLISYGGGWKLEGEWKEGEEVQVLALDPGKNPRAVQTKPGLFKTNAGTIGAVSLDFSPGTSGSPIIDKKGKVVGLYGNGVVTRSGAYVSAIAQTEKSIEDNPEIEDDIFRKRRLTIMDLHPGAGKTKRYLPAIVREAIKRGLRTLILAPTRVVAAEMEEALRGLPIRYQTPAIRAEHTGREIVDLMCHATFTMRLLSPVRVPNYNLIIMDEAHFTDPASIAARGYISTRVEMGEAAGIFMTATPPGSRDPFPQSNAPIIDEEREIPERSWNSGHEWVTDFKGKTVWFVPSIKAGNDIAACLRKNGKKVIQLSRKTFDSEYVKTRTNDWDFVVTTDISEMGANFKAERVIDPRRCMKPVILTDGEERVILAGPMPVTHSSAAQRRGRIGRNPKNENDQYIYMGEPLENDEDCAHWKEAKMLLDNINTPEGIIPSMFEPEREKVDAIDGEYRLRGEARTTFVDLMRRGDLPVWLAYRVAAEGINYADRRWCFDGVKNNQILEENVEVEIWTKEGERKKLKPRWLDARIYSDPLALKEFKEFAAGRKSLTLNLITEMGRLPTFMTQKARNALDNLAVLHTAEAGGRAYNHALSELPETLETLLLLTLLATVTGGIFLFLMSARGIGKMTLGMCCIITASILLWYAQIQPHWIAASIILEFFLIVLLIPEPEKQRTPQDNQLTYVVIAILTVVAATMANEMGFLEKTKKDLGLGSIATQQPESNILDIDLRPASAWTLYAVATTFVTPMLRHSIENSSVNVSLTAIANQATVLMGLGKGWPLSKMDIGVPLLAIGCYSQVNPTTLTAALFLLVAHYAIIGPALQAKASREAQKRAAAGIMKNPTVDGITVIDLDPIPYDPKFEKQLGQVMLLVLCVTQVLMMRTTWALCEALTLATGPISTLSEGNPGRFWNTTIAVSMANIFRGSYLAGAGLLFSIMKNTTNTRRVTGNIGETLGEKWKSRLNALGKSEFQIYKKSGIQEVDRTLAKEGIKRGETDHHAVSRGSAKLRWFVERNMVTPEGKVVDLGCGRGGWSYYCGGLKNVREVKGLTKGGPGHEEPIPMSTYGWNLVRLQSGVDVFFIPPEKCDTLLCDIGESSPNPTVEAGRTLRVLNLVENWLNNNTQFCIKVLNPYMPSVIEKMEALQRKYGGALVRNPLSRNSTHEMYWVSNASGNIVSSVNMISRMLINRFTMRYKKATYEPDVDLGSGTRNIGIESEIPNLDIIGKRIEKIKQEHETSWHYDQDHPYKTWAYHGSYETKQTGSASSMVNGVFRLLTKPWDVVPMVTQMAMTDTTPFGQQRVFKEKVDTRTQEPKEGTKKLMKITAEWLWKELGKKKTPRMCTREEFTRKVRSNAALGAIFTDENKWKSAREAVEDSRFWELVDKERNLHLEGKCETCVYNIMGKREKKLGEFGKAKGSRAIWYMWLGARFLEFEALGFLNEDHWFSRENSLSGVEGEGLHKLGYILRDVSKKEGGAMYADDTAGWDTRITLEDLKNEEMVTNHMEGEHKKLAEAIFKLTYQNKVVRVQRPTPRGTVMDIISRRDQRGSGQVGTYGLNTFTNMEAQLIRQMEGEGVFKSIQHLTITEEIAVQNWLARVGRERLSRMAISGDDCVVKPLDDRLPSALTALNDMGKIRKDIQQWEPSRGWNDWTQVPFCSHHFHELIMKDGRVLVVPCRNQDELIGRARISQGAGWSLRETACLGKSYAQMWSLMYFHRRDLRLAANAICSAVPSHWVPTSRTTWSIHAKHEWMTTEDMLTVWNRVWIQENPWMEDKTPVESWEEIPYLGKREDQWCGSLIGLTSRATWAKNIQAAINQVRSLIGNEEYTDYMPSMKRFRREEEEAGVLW

In the case of `Cc1ccc(C2=NNC(C(O)C(O)C(O)CO)S2)cc1` (configuration not stated), the inhibition is -8.04% (inactive). In the case of `O=C(CCN1C(=O)/C(=C\C=C\c2ccccc2)SC1=S)Nc1ccc(C(=O)O)cc1`, the inhibition is 9.75% (inactive). Still for that read-out and setting: to `O=C(CCN1C(=O)/C(=C/c2cccs2)SC1=S)Nc1ccc(C(=O)O)c(O)c1` belongs 15% (inactive). On the same count and under the same terms, to `O=C(CCN1C(=O)S/C(=C/c2ccc(F)cc2)C1=O)Nc1ccc(O)c(C(=O)O)c1` belongs 19.6% (inactive); to `O=C(CCN1C(=O)/C(=C/c2ccccc2Cl)SC1=S)Nc1ccccn1`, 1.55% (inactive). Same read-out and setting: under `O=C(CCN1C(=O)/C(=C/c2ccccc2Cl)SC1=S)NNC(=O)c1ccccc1O` stands -5.13% (inactive); under `COc1ccccc1/C=C1\SC(=S)N(CCC(=O)Nc2ccc(C(=O)O)c(O)c2)C1=O`, 19.8% (inactive); under `O=C(CCN1C(=O)S/C(=C/c2ccccc2)C1=O)Nc1ccc(C(=O)O)c(O)c1`, 25.9% (inactive). For the compound `O=C(CN1C(=O)S/C(=C\C=C\c2ccccc2)C1=O)Nc1ccccc1C(=O)O`, the inhibition is 24.3% (inactive). Same read-out and setting: to `CCN(Cc1nc2cc(Cl)ccc2c(=O)[nH]1)C(=O)c1cccc(NC(=O)c2cccs2)c1` belongs -6.19% (inactive); to `Cc1ccc(NC(=O)CCC(=O)c2ccccc2)cc1`, -17.5% (inactive); to `Cc1ccc(S(=O)(=O)NCCN2CCOCC2)c(C)c1C`, 3.68% (inactive). Still for that read-out and setting: under `O=C(Cc1ccc(Cl)cc1)N1CCC2(CC1)NCCc1[nH]cnc12` stands -10.7% (inactive); under `Cc1cc(NC(=O)CCC(=O)N(c2ccc(F)cc2)C(C(=O)NC2CCCC2)c2cccnc2)no1` (configuration not stated), 6.51% (inactive); under `O=C(CCN1C(=O)/C(=C/c2ccc3c(c2)OCO3)SC1=S)Nc1ccccc1`, 2.89% (inactive). On the same count and under the same terms, to `O=C(CCCN1C(=O)/C(=C/c2ccc3c(c2)OCO3)SC1=S)Nc1cccc(C(=O)O)c1` belongs 0.32% (inactive); to `CC(C)c1ccc(C2N3CC4([N+](=O)[O-])CN2CC([N+](=O)[O-])(C3)C4(C)C)cc1` (configuration not stated), -2.65% (inactive); to `COc1ccccc1N1C(=O)Cc2ccccc2C1=O`, 1.63% (inactive). With `COc1ccc(/C=C2/NC(=O)N(Cc3ccccc3F)C2=O)cc1OC`, the inhibition was 0.77% (inactive). In the case of `COc1ccc2c(c1)C(=O)N(c1ccccc1OC)C(=O)C2`, the inhibition is 0.7% (inactive). As to `COc1ccc(/C=C2\C(=O)NC(=O)c3ccccc32)cc1OC`, the inhibition is 25.5% (inactive). On to `COc1ccc(C)cc1CN1C(=O)c2ccccc2C1=O`, for which the inhibition is -12.4% (inactive).

In the case of `COc1ccc(C=O)cc1CN1C(=O)c2ccccc2C1=O`, the inhibition was 5.3% (inactive). Still for that read-out and setting: under `O=c1cc(Cl)[nH]c(=O)n1Cc1ccc(F)cc1` stands -9.54% (inactive); under `Cc1cc(C)cc(NC(=O)c2ccc(NC(=O)c3ccco3)cc2)c1`, -0.32% (inactive). On the same count and under the same terms, to `N#CCC(=O)Nc1ccc(C(=O)NNC(=O)CCN2CCN(c3ccccc3)CC2)cc1` belongs -13.1% (inactive).

Turning to `CCC[C@@H](CN1CCC[C@H]1CN1C(N)=NC[C@H]1CC(C)C)N1C[C@@H](Cc2ccccc2)N(CCCC2CCCC2)C1=N`, the inhibition was -0.66% (inactive). Also, the inhibition (measured here: pilot screen replicate inhibition) is -1.83%. For the compound `CC(CN1CCN(Cc2ccccc2)CC1)OC(=O)c1ccco1` (configuration not stated), the inhibition was 2.3% (inactive).

With `O=C(O)C/C(=C\c1ccc(N2CCOCC2)c([N+](=O)[O-])c1)c1nc2ccccc2s1`, the inhibition is 6.96% (inactive). The same measure, in the same setting: to `O=C(O)CC/C(=C\c1ccc(N2CCOCC2)c([N+](=O)[O-])c1)c1nc2ccccc2s1` belongs 24% (inactive); to `Cc1ccc(/C=C(\CCC(=O)O)c2nc3ccccc3s2)cc1[N+](=O)[O-]`, 13.8% (inactive).

For the compound `CN(c1ccccc1)c1ccc(/C=C(\CCC(=O)O)c2nc3ccccc3s2)cc1[N+](=O)[O-]`, the inhibition was 26.1% (inactive). As for `COc1ccc(NC(=O)C2CCCCN2S(=O)(=O)c2ccc(F)cc2)cc1` (configuration not stated), the inhibition is -2.91% (inactive). Same read-out and setting: under `Cc1csc2nc(=O)c3ccccc3n12` stands -0.7% (inactive); under `Oc1c(Cl)cc(Cl)cc1CNc1nc2ccccc2[nH]1`, -17.7% (inactive); under `Cc1cccc(NCc2cc(Cl)cc(Cl)c2O)n1`, -2.76% (inactive). On the same count and under the same terms, under `O=C(CSc1nnc2scc(-c3ccccc3)n12)NCc1ccc2c(c1)OCO2` stands -2.59% (inactive); under `Nc1c(Cl)cc2c(c1Oc1ccccc1)C(=O)c1ccccc1C2=O`, 0% (inactive); under `NC1=C(Cl)C(=O)c2ccccc2C1=O`, -5.02% (inactive). For `Cc1cc(C)n(CC(=O)NNC(=O)COc2ccc(Cl)cc2Cl)n1`, the inhibition is -9.01% (inactive).

As to `COc1ccc2c(c1)[nH]c1c(=O)n(CCN3CCOCC3)cnc12`, the inhibition was -4.77% (inactive). Still for that read-out and setting: under `O=C(CN(C(=O)Cn1nnc(-c2ccc(F)cc2)n1)c1ccc(F)cc1)NC1CCCC1` stands -4.85% (inactive); under `O=C(NCc1cccs1)c1nc2c(nnn2Cc2ccc(F)cc2)c(=O)[nH]1`, -3.42% (inactive); under `O=C(NCc1ccco1)c1nc2c(nnn2Cc2ccccc2Cl)c(=O)[nH]1`, -1.35% (inactive).

For `COc1cc(/C=C2\SC(=O)N(c3ccc(Cl)cc3)C2=O)cc([N+](=O)[O-])c1O`, the inhibition is 3.7% (inactive). On the same count and under the same terms, to `COc1cc(/C=C2\SC(=O)N(Cc3ccc(F)cc3)C2=O)cc([N+](=O)[O-])c1O` belongs 14.6% (inactive); to `CC(C)c1ccc(CCNC(=O)CCNS(=O)(=O)c2ccc(Br)cc2)cc1`, 2.95% (inactive); to `CC1CCCN(CCCOc2ccc(Br)cc2Cl)C1` (configuration not stated), -5.92% (inactive).

In the case of `C=CCn1c(SCC(=O)c2[nH]c(C)c(C(=O)OCC)c2C)nc2scc(-c3ccccc3)c2c1=O`, the inhibition is 0.73% (inactive).

Take `Nc1ccccc1-c1nnc(SCc2ccccc2F)[nH]c1=O`: the inhibition is 2.71% (inactive). As to `CCC1Nc2ccccc2-c2nnc(SC)nc2O1` (configuration not stated), the inhibition is 6.45% (inactive). Still for that read-out and setting: under `O=c1cc(-c2ccccc2)nc(SCc2ccccc2F)[nH]1` stands -2.34% (inactive); under `CCSc1nnc2c(n1)OC1(CCCC1)Nc1ccccc1-2`, -4.17% (inactive); under `Cc1[nH]c(C)c(S(=O)(=O)N(Cc2ccccc2)C(C)C)c1C(=O)N1CCCC1`, -0.98% (inactive).

With `COc1ccc(S(=O)(=O)N2CCN(C(=O)CCOc3ccccc3)CC2)cc1OC`, the inhibition was 4.1% (inactive). Turning to `O=C(O)C1CCC(NSc2ccccc2[N+](=O)[O-])CC1` (configuration not stated), the inhibition is 7.73% (inactive). As to `O=C(O)c1ccccc1NSc1ccccc1[N+](=O)[O-]`, the inhibition is 21.6% (inactive).

Take `CCN(CC(=O)Nc1ccc(NC(C)=O)cc1)C(=O)c1ccc(NC2CC2)c([N+](=O)[O-])c1`: the inhibition was -1.48% (inactive). The same measure, in the same setting: under `Cc1ccc2c(c1C)NC(C(=O)O)C1CC=CC21` (configuration not stated) stands 9.74% (inactive); under `O=C(O)c1cccc2c1-c1c(cccc1[N+](=O)[O-])C2`, -1.17% (inactive); under `CCN(CC(=O)Nc1ccc(NC(C)=O)cc1)C(=O)c1ccc(N2CCC(C)CC2)c([N+](=O)[O-])c1`, -0.77% (inactive).
